Assay results as given in PubChem BioAssay AID1159580 (chemical genetic matrix, 2015).
Where “and” joins values, the source holds several entries; their conditions need not be identical. Equal entries are not always repeated. In all, about 5,500 compounds went through this assay and about 2,000 (36%) were called active. Roughly 18% stayed inconclusive and do not appear here. Cut-off read from the data, not from the text of the source: active = normalized growth mostly below about 0.91 (no sharp cut-off); inconclusive = no clear call, values can overlap the other calls; inactive = mostly above about 0.92. The list shows a part of the results.

Experiment: chemical genetic growth profiling, strain panel (AID 1159580);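 note: tested at 20 µM; growth read once vehicle control cultures reached saturation at 30 °C; 1 = growth at the plate median or of vehicle wells; lower values mean less growth of the strain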
Conditions: S. cerevisiae deletion strains, growth OD

Measured: normalized growth

CC12CCC(=O)C=C1CCC1C2[C@@H](O)CC2(C)C1CC[C@]2(O)C(=O)COP(=O)(O)O (stereo partly drawn)
inactive: locus YAL013W, strain DEP1, stronger effect = lower value 1.02 | locus YAL021C, strain ccr4, stronger effect = lower value 1 | locus YAL026C, strain drs2, stronger effect = lower value 0.999 | locus YAL030W, strain snc1, stronger effect = lower value 1.01 | locus YBL061C, strain skt5, stronger effect = lower value 0.998 | locus YBR009C, strain hhf1, stronger effect = lower value 0.994 | locus YBR021W, strain FUR4, stronger effect = lower value 1.02 | locus YBR023C, strain chs3, stronger effect = lower value 0.992 | locus YBR171W, strain sec66, stronger effect = lower value 1 | locus YBR229C, strain ROT2, stronger effect = lower value 1.01 | locus YBR231C, strain swc5, stronger effect = lower value 0.989 | locus YBR279W, strain paf1, stronger effect = lower value 1 | locus YCL011C, strain gbp2, stronger effect = lower value 0.991 | locus YCL016C, strain dcc1, stronger effect = lower value 0.973 | locus YCL029C, strain bik1, stronger effect = lower value 1.01 | locus YCL061C, strain MRC1, stronger effect = lower value 0.999 | locus YCL069W, strain vba3, stronger effect = lower value 1.01 | locus YCR088W, strain abp1, stronger effect = lower value 0.995 | locus YDL005C, strain med2, stronger effect = lower value 0.997 | locus YDL035C, strain GPR1, stronger effect = lower value 1.01 | locus YDL040C, strain nat1, stronger effect = lower value 1.01 | locus YDL074C, strain BRE1, stronger effect = lower value 1.02 | locus YDL101C, strain DUN1, stronger effect = lower value 1.01 | locus YDL185W, strain tfp1, stronger effect = lower value 1 | locus YDL192W, strain arf1, stronger effect = lower value 1.01 | locus YDR001C, strain nth1, stronger effect = lower value 0.996 | locus YDR069C, strain doa4, stronger effect = lower value 1.01 | locus YDR101C, strain arx1, stronger effect = lower value 1.03 | locus YDR137W, strain rgp1, stronger effect = lower value 0.992 | locus YDR150W, strain NUM1, stronger effect = lower value 1.02 | locus YDR159W, strain sac3, stronger effect = lower value 1 | locus YDR162C, strain NBP2, stronger effect = lower value 1.01 | locus YDR195W, strain ref2 0.992 | locus YDR297W, strain sur2, stronger effect = lower value 0.996 | locus YDR318W, strain mcm21, stronger effect = lower value 0.999 | locus YDR334W, strain swr1, stronger effect = lower value 0.998 | locus YDR335W, strain msn5, stronger effect = lower value 1.01 | locus YDR388W, stronger effect = lower value 1 | locus YDR392W, strain spt3, stronger effect = lower value 0.928 | locus YDR502C, strain sam2, stronger effect = lower value 1 | locus YEL003W, strain gim4, stronger effect = lower value 1 | locus YEL037C, strain rad23, stronger effect = lower value 1.01 | locus YEL061C, strain CIN8 (second series), stronger effect = lower value 1 | locus YEL061C, strain CIN8, stronger effect = lower value 1.02 | locus YER015W, strain faa2, stronger effect = lower value 1 | locus YER016W, strain bim1, stronger effect = lower value 1 | locus YER110C, stronger effect = lower value 1.01 | locus YER111C, strain swi4, stronger effect = lower value 1 | locus YER155C, strain BEM2 (second series), stronger effect = lower value 1.01 | locus YER155C, strain BEM2, stronger effect = lower value 1.01 | locus YER167W, strain BCK2, stronger effect = lower value 1.01 | locus YFR010W, strain ubp6, stronger effect = lower value 1.01 | locus YGL078C, strain dbp3, stronger effect = lower value 0.994 | locus YGL086W, strain mad1, stronger effect = lower value 1 | locus YGL167C, strain pmr1, stronger effect = lower value 0.996 | locus YGL173C, strain kem1, stronger effect = lower value 0.995 | locus YGL227W, strain vid30, stronger effect = lower value 0.996 | locus YGL240W, strain doc1, stronger effect = lower value 1.01 | locus YGL248W, strain PDE1, stronger effect = lower value 1 | locus YGL253W, strain hxk2, stronger effect = lower value 1.01 | locus YGR078C, strain PAC10, stronger effect = lower value 1.01 | locus YGR135W, strain pre9, stronger effect = lower value 0.997 | locus YGR229C, strain SMI1, stronger effect = lower value 1.02 | locus YGR252W, strain gcn5, stronger effect = lower value 0.958 | locus YHR013C, strain ard1, stronger effect = lower value 0.991 | locus YHR027C, strain rpn1, stronger effect = lower value 0.994 | locus YHR030C, strain SLT2, stronger effect = lower value 1.02 and 0.987 | locus YHR079C, strain IRE1 (second series), stronger effect = lower value 1 | locus YHR079C, strain IRE1, stronger effect = lower value 0.96 | locus YHR094C, strain hxt1, stronger effect = lower value 1.01 | locus YHR129C, strain ARP1, stronger effect = lower value 1.01 | locus YHR142W, strain chs7, stronger effect = lower value 0.993 | locus YHR200W, strain rpn10, stronger effect = lower value 1.01 | locus YIL066C, strain RNR3, stronger effect = lower value 1.02 | locus YIL073C, strain SPO22, stronger effect = lower value 1.01 | locus YIL125W, strain kgd1, stronger effect = lower value 0.985 | locus YIR030C, strain dcg1, stronger effect = lower value 1.01 | locus YJL092W, strain hpr5, stronger effect = lower value 1 | locus YJL095W, strain BCK1 (second series), stronger effect = lower value 0.995 | locus YJL095W, strain BCK1, stronger effect = lower value 1.01 and 0.981 | locus YJL115W, strain asf1, stronger effect = lower value 0.997 | locus YJL129C, strain trk1, stronger effect = lower value 1.01 | locus YJL134W, strain LCB3, stronger effect = lower value 1.01 | locus YJL154C, strain vps35, stronger effect = lower value 1 | locus YJL164C, strain tpk1, stronger effect = lower value 0.995 | locus YJL166W, strain qcr8, stronger effect = lower value 0.986 | locus YJL168C, strain set2, stronger effect = lower value 0.998 | locus YJL187C, strain SWE1 (second series), stronger effect = lower value 1.01 | locus YJL187C, strain SWE1, stronger effect = lower value 1 | locus YJR043C, strain POL32, stronger effect = lower value 1.02 | locus YJR066W, strain TOR1, stronger effect = lower value 0.917 | locus YKL009W, strain mrt4, stronger effect = lower value 1.01 | locus YKL068W, stronger effect = lower value 1.01 | locus YKL085W, strain MDH1 (second series), stronger effect = lower value 1 | locus YKL085W, strain MDH1, stronger effect = lower value 1 | locus YKL160W, strain elf1, stronger effect = lower value 0.985 | locus YKL190W, strain CNB1, stronger effect = lower value 1.02 | locus YKR001C, strain vps1, stronger effect = lower value 0.997 | locus YKR026C, strain gcn3, stronger effect = lower value 1.01 | locus YKR091W, strain srl3, stronger effect = lower value 1 | locus YLL001W, strain dnm1, stronger effect = lower value 0.982 | locus YLL026W, stronger effect = lower value 1 | locus YLL041C, strain sdh2, stronger effect = lower value 0.997 | locus YLR027C, strain aat2, stronger effect = lower value 1.01 | locus YLR039C, strain RIC1, stronger effect = lower value 0.976 | locus YLR058C, strain SHM2, stronger effect = lower value 1 | locus YLR102C, strain apc9, stronger effect = lower value 0.998 | locus YLR113W, strain HOG1, stronger effect = lower value 1 | locus YLR221C, strain rsa3, stronger effect = lower value 0.986 | locus YLR258W, strain gsy2, stronger effect = lower value 1.03 | locus YLR262C, strain YPT6 (second series), stronger effect = lower value 0.987 | locus YLR262C, strain YPT6, stronger effect = lower value 1.06 | locus YLR268W, strain sec22, stronger effect = lower value 0.993 | locus YLR320W, strain mms22, stronger effect = lower value 0.994 | locus YLR330W, strain CHS5, stronger effect = lower value 1.01 | locus YLR342W, strain FKS1 (second series), stronger effect = lower value 1 | locus YLR342W, strain FKS1, stronger effect = lower value 1 | locus YLR357W, strain rsc2, stronger effect = lower value 0.998 | locus YLR370C, strain arc18, stronger effect = lower value 1.01 | locus YLR371W, strain rom2, stronger effect = lower value 0.994 | locus YLR384C, strain iki3, stronger effect = lower value 0.995 | locus YLR418C, strain cdc73, stronger effect = lower value 0.982 | locus YML016C, strain PPZ1, stronger effect = lower value 1 | locus YML032C, strain rad52, stronger effect = lower value 0.991 | locus YML120C, strain ndi1, stronger effect = lower value 0.995 | locus YML124C, strain tub3, stronger effect = lower value 0.999 | locus YMR058W, strain fet3, stronger effect = lower value 0.998 | locus YMR078C, strain ctf18, stronger effect = lower value 1 | locus YMR125W, strain sto1, stronger effect = lower value 0.997 | locus YMR129W, stronger effect = lower value 1 | locus YMR205C, strain PFK2, stronger effect = lower value 0.983 | locus YMR223W, strain ubp8, stronger effect = lower value 0.993 | locus YMR231W, strain pep5, stronger effect = lower value 1 | locus YMR263W, strain SAP30, stronger effect = lower value 1.02 | locus YMR307W, strain GAS1, stronger effect = lower value 0.988 | locus YNL067W, strain RPL9B, stronger effect = lower value 1.02 | locus YNL071W, strain lat1, stronger effect = lower value 1 | locus YNL128W, strain TEP1, stronger effect = lower value 1.03 | locus YNL183C, strain NPR1, stronger effect = lower value 0.951 | locus YNL209W, strain ssb2, stronger effect = lower value 1 | locus YNL233W, strain BNI4, stronger effect = lower value 1.01 | locus YNL248C, strain rpa49, stronger effect = lower value 1.01 | locus YNL250W, strain rad50, stronger effect = lower value 1 | locus YNL271C, strain bni1, stronger effect = lower value 1 | locus YNL298W, strain CLA4, stronger effect = lower value 0.992 | locus YNL307C, strain MCK1, stronger effect = lower value 1 | locus YNL322C, strain KRE1 (second series), stronger effect = lower value 0.999 | locus YNR049C, strain mso1, stronger effect = lower value 0.995 | locus YNR052C, strain pop2, stronger effect = lower value 0.998 | locus YOL012C, strain htz1 0.651 | locus YOL147C, strain pex11, stronger effect = lower value 1.01 | locus YOR001W, strain rrp6, stronger effect = lower value 0.989 | locus YOR061W, strain CKA2, stronger effect = lower value 1 | locus YOR069W, strain VPS5, stronger effect = lower value 1.01 | locus YOR070C, strain gyp1, stronger effect = lower value 0.999 | locus YOR080W, strain dia2, stronger effect = lower value 0.999 | locus YOR083W, strain WHI5, stronger effect = lower value 0.993 | locus YOR106W, strain vam3, stronger effect = lower value 0.976 | locus YOR136W, strain idh2, stronger effect = lower value 0.995 | locus YOR144C, strain elg1, stronger effect = lower value 1 | locus YOR184W, strain ser1, stronger effect = lower value 0.992 | locus YOR231W, strain MKK1, stronger effect = lower value 0.981 | locus YOR265W, strain rbl2, stronger effect = lower value 1 | locus YOR270C, strain vph1, stronger effect = lower value 1.01 | locus YOR290C, strain snf2, stronger effect = lower value 0.914 | locus YOR316C, strain cot1, stronger effect = lower value 1.01 | locus YPL051W, strain arl3, stronger effect = lower value 0.986 | locus YPL055C, strain LGE1, stronger effect = lower value 1.01 | locus YPL078C, strain atp4, stronger effect = lower value 0.995 | locus YPL106C, strain sse1, stronger effect = lower value 0.969 | locus YPL240C, strain hsp82, stronger effect = lower value 0.991 | locus YPL241C, strain CIN2, stronger effect = lower value 1.01 | locus YPL256C, strain CLN2, stronger effect = lower value 0.957 | locus YPR119W, strain clb2, stronger effect = lower value 1 | locus YPR141C, strain kar3, stronger effect = lower value 1.01 | locus YPR163C, strain tif3, stronger effect = lower value 1.01 | locus YPR167C, strain met16, stronger effect = lower value 0.998 | strain wtn01, stronger effect = lower value 1
